Reference: PubChem BioAssay (NCI)
Where “and” joins values, the source holds several entries; their conditions need not be identical. Equal entries are not always repeated. Compounds without any hit were thinned out: in the full panel of roughly 83,000, 20% have a hit.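 Cells were grown in 96-well plates and exposed to the test compound at a single concentration for 48 hours; results are reported as percent growth, with values below 10 considered active.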 Calls of active or inactive are those of the source.

The compounds below were run on MDA-MB-468 breast (assay: NCI-60 one-dose screen, 48 h (100 = growth as untreated, 0 = no growth, -100 = all killed)). Details: 10 µM unless noted.

SMILES	growth
Cn1cc(-c2csc(-c3c[nH]c4ncccc34)n2)c2cc(F)cnc21	-16% (active)
Clc1ccc2c(N/N=C/c3c[nH]c4ccccc34)ccnc2c1	-75.9% (active)
Cc1[nH]c2ccccc2c1/C=N/Nc1ncnc2sc3c(c12)CCN(CC(=O)OC(C)(C)C)C3	47.5% (inactive)
CCN(CC)CC(O)c1cc(-c2ccc(Cl)cc2)nc2cc(Cl)ccc12 (stereo not given)	-76.9% (active)
O=C1Nc2ccccc2/C1=C/c1cccn1CCCCCn1c2ccccc2c(=O)c2ccccc21	37.6% (inactive)
NC(=O)N/N=C/c1ccc(Br)o1	109% (inactive)
C=C1CC2(OC1=O)C(=O)N(CCCN1C(=O)C3(CC(=C)C(=O)O3)c3ccccc31)c1ccccc12 (stereo not given)	-34% (active)
CC(C)(C)n1cc(-c2ccnc(NCCCNS(=O)(=O)c3ccc(C(F)(F)F)cc3)c2)c(-c2cccc(F)c2)n1	98.6% (inactive)
COc1ccc(N)c(N)c1	84% (inactive)
COc1ccc(-c2nnc(N3CCN(C(=O)CN4CCN(c5ccccc5)CC4)CC3)nc2-c2ccc(OC)cc2)cc1	41.4% (inactive)
COc1cccc(/C=C/C(=O)c2ccc(NC(=O)COc3cccc4cccnc34)cc2)c1	90.9% (inactive)
CCOCCc1c(O)nc(SC)[nH]c1=O	82.5% (inactive)
CCOC(=O)CN(c1sc(C)c(C)c1C(=O)OCC)S(=O)(=O)c1ccc(C)cc1	89.6% (inactive)
C#CC[C@@H]1C[C@]2(C)[C@H]3CC=C4[C@H]5[C@@H](C)[C@H](C)CC[C@]5(C(=O)NCCCN5CCN(CCCN)CC5)CC[C@@]4(C)[C@]3(C)CC[C@H]2C(C)(C)[C@H]1OC(C)=O	-72.9% (active)
O=C1/C(=C\c2cccn2Cc2ccccc2)c2ccccc2N1c1c(Cl)cccc1Cl	-77.5% (active)
O=C1/C=C/[C@@H](O)[C@@H]2C[C@@H](O)C[C@H]2/C=C/CCC[C@H](CCc2ccccc2)O1	-43.7% (active)
O=C1c2cccc3cccc(c23)C(=O)N1Nc1nc(N2CCOCC2)nc(N2CCN(c3ccccc3)CC2)n1	-15.8% (active)
CCCOc1nc(SCCC)nc2c1cnn2-c1ccccc1	106% (inactive)
CCCCCCCCNc1cc2c3c(c1)CCCN3CCC2	-23% (active)
CN(C)CCCNC1=C(Cl)C(=O)c2ccccc2C1=O	-8.11% (active) and -54.1% (active)

SMILES	growth
O=C(c1nc2ccccc2[nH]1)C1[C@@H](c2cccc(O)c2)C2CC3CCCCC3N2[C@@]12C(=O)Nc1cc(Cl)ccc12 (stereo not given in full)	32.5% (inactive)
O=C(c1ccncc1)N1N=C(c2ccc(Cl)cc2)C[C@H]1c1cn(-c2ccccc2)nc1-c1ccccc1	88.5% (inactive)
N#CCCN(CCCN1CCOCC1)CN1C(=O)c2ccccc2C1=O	92.2% (inactive)
COc1cc(Br)c(-c2nc(-c3ccccc3)c(-c3ccccc3)n2Cc2ccccc2)cc1OC	54% (inactive)
CN(C)CC(C(=O)c1ccccc1)c1ccccc1 (stereo not given)	-47.8% (active)
CCc1c(C)c2cc3c(c(C)c2oc1=O)OCC(=O)N3	69.4% (inactive)
N=C(N)N=Nc1ccc(NN=C(N)N)c2ccccc12	-27.2% (active)
FC(F)(F)c1ccc(CNc2ccc(Cc3c[nH]c4ncc(Cl)cc34)cn2)cn1	-0.191% (active)
C=C[C@@H]1C[C@@H]2Cc3cc(Cl)ccc3N1O2	95.1% (inactive)
O=C(N/N=C/c1cc2ccccc2nc1Cl)c1cc(-c2nc3ccccc3[nH]2)nc2ccccc12	98.5% (inactive)
COc1cc(OC)cc(-c2ccc(-c3ccc(C(=N)N)o3)o2)c1	10.5% (inactive)
O=C1C(=O)c2ccccc2C(O)=C1CCCc1ccc(C2CCCCCC2)cc1	5.94% (active)
O=S(=O)(Nc1ccc2c(c1)OCO2)c1ccc(-c2cnc(C3CC3)o2)cc1	-3.85% (active)
Nc1nccc(Nc2ccccc2)n1	116% (inactive)
COc1cc2c(c(OC)c1OC)C(=O)CC(c1cccc(C(=O)Nc3cccc(Br)c3)c1)O2 (stereo not given)	71% (inactive)
COc1cccc(CCNc2ncnc3c2ncn3Cc2nnc3c4ccccc4c(Cl)nn23)c1	57.4% (inactive)
O=C(Nc1cc(F)cc2cccnc12)c1cnc(N2CCNCC2)cn1	-5.12% (active)
COc1ccccc1CNc1c2ccccc2nc2ccccc12	28.3% (inactive)
C=C(C)[C@H]1CC/C(C)=C/CC[C@]2(C)O[C@H]2CC/C(COC(=O)[C@@H](OC(C)=O)[C@H](NC(=O)c2ccccc2)c2ccccc2)=C\[C@@H]1O	84.4% (inactive)
Clc1cc(Cl)cc(-c2ccc(-c3ccc(/C=N/NC4=NCCN4)cc3)s2)c1	-3.62% (active)
